This note sets out measurements from PubChem BioAssay (Tox21).

Each structure is given as a SMILES string. Results filed as inconclusive are left out. Where a call stands in place of a potency, no number is given. Where a structure was tested more than once in an assay, its records may differ in their call. Calls of active or inactive are those of the source. The call rests on the fitted dose curve; in most records, active means well fitted activation curve with a large enough effect in the repeat runs; inconclusive means weak or mixed curves; inactive means flat fitted curve, though single readings scatter.
Potency means the concentration at half of the fitted maximal effect.

The assay in a line: A CellTox Green Cytotoxicity Assay to monitor cytotoxicity in HepG2 cells - 24 hour (AID 1224878). Further: nearly all actives have a fitted effect of over 45% in size. The following applies: CellTox Green fluorescence; series mostly up to 76.8 µM. The text has this:
National Center for Advancing Translational Sciences [NCATS]
NIH Chemical Genomics Center [NCGC]
U.S. Environmental Protection Agency [EPA]
National Institutes of Environmental Health Sciences [NIEHS]
National Toxicology Program [NTP]
Cell-based models are critical for drug discovery. Determining the natural cytotoxic effects resulting from test compounds is an essential research activity. A CellTox Green Cytotoxicity Assay to monitor cytotoxicity in real time of continues cell culture during 40 hours of the compound treatment was used to screen Tox21 10K library compounds in HepG2 cells. CellTox Green Cytotoxicity Assay is a nonlytic, homogeneous, biofluorescent method to measure cytotoxicity in cell culture after experimental manipulation. The assay system uses a proprietary asymmetric cyanine dye that is excluded from viable cells but preferentially stains the dead cell's DNA. […] Viable cells produce no appreciable increases in fluorescence. Therefore, the fluorescence signal produced by the binding interaction with dead cell DNA is proportional to cytotoxicity.
The mixture of HepG2 cell suspension and reagents were dispensed at 600cells/6 ul/well in 1536-well tissue culture treated black solid bottom plates using a Multidrop dispenser. After the assay plates were incubated at a 37 C/5% CO2 incubator for 5 hours, 23 nL of compounds dissolved in DMSO, positive and negative controls was transferred to the assay plate by a pintool work station. The plates were incubated at 37 C for 40 hours. The fluorescence intensity were measured at 0h, 8h, 16h, 24h, 32h and 40h time points using ViewLux plate reader during compound treatment.
Turning to `O=c1c(O)c(-c2ccc(O)c(O)c2)oc2cc(O)cc(O)c12`, the Potency result was “inactive”.

For `C=C1C[C@]23C[C@@]1(O)CC[C@H]2[C@@]12C=C[C@H](O)[C@@](C)(C(=O)O1)[C@H]2[C@@H]3C(=O)O`, the Potency result is “inactive”.

In the case of `O=C(O)Cc1c[nH]c2ccccc12`, the Potency entry was “inactive”.

Take `C=CC(=O)NCOCCCC`: the Potency entry was “inactive”.

Regarding `CC[N+](CC)(CC(=O)Nc1c(C)cccc1C)Cc1ccccc1`, the Potency result is “inactive”.

Consider `Cc1ncc(CO)c(CO)c1O`, for which the Potency result was “inactive”.

Turning to `C=C(C)CC(C)(C)C`, the Potency result was “inactive”.

On to `O=C1OC(=O)c2c(Cl)c(Cl)c(Cl)c(Cl)c21`, for which the Potency result is “inactive”.

Take `CC/C(C)=N/O`: the Potency entry is “inactive”.

For `CS(=O)(=O)c1ccc(Cl)cc1`, the Potency entry is “inactive”.

On to `CC(C)c1ccc(C(C)C)cc1`, for which the Potency result was “inactive”.

On to `CC(C)=CCC/C(C)=C/C=O`, for which the Potency result is “inactive”.

For the compound `c1cnc2c(c1)ccc1cccnc12`, the Potency entry was “inactive”.

Consider `O=C1C(N(CO)C(=O)NCO)N(CO)C(=O)N1CO` (stereo not given), for which the Potency entry is “inactive”.

Consider `CCc1cccc(CC)c1N`, for which the Potency entry is “inactive”.

As to `CC(C)(C)NC[C@H](O)COc1nsnc1N1CCOCC1`, the Potency entry is “inactive”.

With `CCCCC(=O)O`, the Potency result was “inactive”.

For the compound `Nc1cccc(C(F)(F)F)c1`, the Potency entry was “inactive”.

For the compound `NC(=O)NC(N)=O`, the Potency result was “inactive”.

On to `CCCN(CCC)C(=O)SCC`, for which the Potency result is “inactive”.

Regarding `COC(=O)/C=C\C(=O)OC`, the Potency entry is “inactive”.

`CCCCCCCC(=O)O`: the Potency entry is “inactive”.

With `CCCCCNCCCCC`, the Potency entry was “inactive”.

As for `O=C(NCC1CCCCN1)c1cc(OCC(F)(F)F)ccc1OCC(F)(F)F` (stereo not given), the Potency result is “inactive”.

`NC1CCCCC1N` (stereo not given): the Potency result is “inactive”.

On to `Nc1nc(N)c2nc(-c3ccccc3)c(N)nc2n1`, for which the Potency was 54.9 µM (active) and inactive.

For `CC(C)(CO)CO`, the Potency entry is “inactive”.

As for `Cc1nnc(NS(=O)(=O)c2ccc(N)cc2)s1`, the Potency result is “inactive”.

In the case of `CCOC(=O)CC(=O)OCC`, the Potency result is “inactive”.

In the case of `CCCCCCCCCCCC(=O)N(C)CC(=O)O`, the Potency result is “inactive”.

For `OC1CCCCC1`, the Potency result is “inactive”.

For `CC(=O)c1nccs1`, the Potency result is “inactive”.

As to `O=C1O[C@H]([C@H](O)CO)C(O)=C1O`, the Potency entry is “inactive”.

`Cc1ccncc1`: the Potency result was “inactive”.

As for `COc1c(Cl)ccc(Cl)c1C(=O)O`, the Potency result is “inactive”.

On to `NC(=O)c1ncn([C@@H]2O[C@H](CO)[C@@H](O)[C@H]2O)n1`, for which the Potency result is “inactive”.

Take `OCC(CO)(CO)CO`: the Potency entry was “inactive”.

`Cc1ccc(Cl)cc1`: the Potency entry is “inactive”.

On to `COc1c2ccoc2cc2oc(=O)ccc12`, for which the Potency entry is “inactive”.

On to `Cc1cc(C)cc(O)c1`, for which the Potency entry was “inactive”.
